# Active and inactive are the calls of the source. Unless noted, the rule behind the calls is not given here.
# Columns and labels:
# [1] = tested on: Wnt5a (protein binding on small-molecule microarray); experiment: small molecules binding Wnt5a protein – biophysical, small-molecule microarray, 635/667 nm fluorescence, primary screen (AID 1142); conditions: 635 nm fluorescence, higher = more signal;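 note: fluorescence read at 667 nm with signal to noise per printed feature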
# [2] = ATP-based viability of Huh7 replicon cells – cell-based, CellTiter-Glo luminescence, basal, 48 h, cytotoxicity control for HCV replication inhibitor project, primary screen (AID 1143); conditions: higher = more signal, called active from +8 up or from −8 down;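 note: Huh7 hepatoma cells carrying a hepatitis C replication reporter with no stimulus; test concentration not given here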
# [3] = Pseudomonas biofilm growth suppression – PAO1 strain, BacTiter-Glo luminescence, LB-PBS, primary screen (AID 1144); conditions: P. aeruginosa PAO1 biofilm, 12 h, higher = more signal
# [4] = basal CRE-LacZ reporter activity in PC12 – cell-based, unstimulated, primary screen (AID 1145); conditions: no forskolin, luminescence, 4.5 h, higher = more signal, called active from +8 up or from −8 down
# [5] = forskolin-driven CRE-LacZ activity in PC12 – cell-based, CRE-LacZ reporter, forskolin-stimulated, primary screen (AID 1146); conditions: luminescence, 4.5 h, higher = more signal, called active from +8 up or from −8 down;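 note: PC12 cells with 6xCRE LacZ reporter stimulated by forskolin 10 µM; beta-galactosidase reporter signal reflecting CREB driven transcription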
# [6] = target: Streptavidin (Streptomyces avidinii) (UniProt P22629); experiment: compounds binding control protein streptavidin – biophysical, small-molecule microarray, 635/667 nm fluorescence, artefact control for SMM compound annotation, primary screen (AID 1147); conditions: higher = more signal;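 note: signal reflects streptavidin binding to arrayed compounds as a control protein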
# [7] = probe aInhba binding on compound microarray – biochemical, small-molecule microarray, 635/667 nm fluorescence, primary screen (AID 1148); conditions: higher = more signal;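 note: score merges 667nm spot fluorescence with signal-to-noise for antibody binding to printed compounds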
# Torsin-1A (Homo sapiens) [8] = target: Torsin-1A (Homo sapiens) (UniProt O14656); experiment: TOR1A wild-type binding on microarray – cell lysate, small-molecule microarray, lysate, 635/667 nm, primary screen (AID 1149); conditions: COS7 hTOR1A-WT lysate, 635 nm fluorescence, higher = more signal
# Torsin-1A (Homo sapiens) [9] = target: Torsin-1A (Homo sapiens) (UniProt O14656); experiment: torsin A mutant lysate binding on microarrays – cell lysate, small-molecule microarray, COS7 lysate, 635/667 nm fluorescence, primary screen (AID 1150); conditions: COS7 hTOR1A mutant lysate, 635 nm fluorescence, higher = more signal;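 note: score pools 667 nm emission and signal to noise measuring lysate protein binding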
# [10] = tested on: Sonic hedgehog protein (Shh); experiment: Sonic hedgehog microarray binding compounds – biochemical, small-molecule microarray, 635/667 nm fluorescence, primary screen (AID 1151); conditions: 635 nm fluorescence, higher = more signal;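 note: Shh protein binding to compounds spotted on small-molecule microarray slides; score combines spot fluorescence intensity with signal-to-noise across triplicate slides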
# Chain of Streptavidin (Streptomyces avidinii) (P22629 whole entry, looked up): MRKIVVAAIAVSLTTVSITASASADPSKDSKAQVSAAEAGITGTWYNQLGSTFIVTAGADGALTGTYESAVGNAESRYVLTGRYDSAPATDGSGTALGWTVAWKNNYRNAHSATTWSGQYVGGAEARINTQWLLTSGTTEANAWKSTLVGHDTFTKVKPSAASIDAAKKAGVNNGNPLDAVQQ
# Chain of Torsin-1A (Homo sapiens) (O14656 whole entry, looked up): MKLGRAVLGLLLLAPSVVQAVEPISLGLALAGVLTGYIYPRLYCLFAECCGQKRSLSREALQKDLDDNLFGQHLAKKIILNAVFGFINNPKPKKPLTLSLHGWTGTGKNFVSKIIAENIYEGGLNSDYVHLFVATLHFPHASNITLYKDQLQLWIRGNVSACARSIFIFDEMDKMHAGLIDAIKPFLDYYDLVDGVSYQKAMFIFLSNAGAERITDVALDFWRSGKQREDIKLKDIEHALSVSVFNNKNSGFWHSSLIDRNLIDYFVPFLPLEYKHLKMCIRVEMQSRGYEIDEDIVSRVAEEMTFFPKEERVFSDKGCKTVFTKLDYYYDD
Structure (SMILES),composite z-score [1],z-score [2],z-score [3],z-score [4],z-score [5],composite z-score [6],composite z-score [7],composite z-score (Torsin-1A (Homo sapiens) [8]),composite z-score (Torsin-1A (Homo sapiens) [9]),composite z-score [10]
C=CCOC(=O)[C@H]1[C@@H]2C(=O)O[C@@H](c3ccccc3)[C@@H](c3ccccc3)N2[C@@H](c2ccc(OCCOC(=O)[C@@H]3C[C@@H]4C(=O)N[C@@H](Cc5ccccc5)C(=O)N4[C@@H]3c3ccc(O)cc3)cc2)[C@]12C(=O)Nc1ccc(I)cc12,0.305,-0.268 (inactive),0.0872 (inactive),0.81 (inactive),0.695 (inactive),0.387,0.124,-0.305,0.237,1.93
C=CCNC(=O)[C@H]1[C@@H]2C(=O)O[C@@H](c3ccccc3)[C@@H](c3ccccc3)N2[C@@H](c2ccc(O)cc2)[C@]12C(=O)Nc1ccc(C#CCC(C(=O)OC)C(=O)OC)cc12,-0.223,0.15 (inactive),0.278 (inactive),-0.471 (inactive),0.0988 (inactive),-0.419,-0.0762,0.685,0.449,0.414
C=C(COC)C(=O)CC[C@@H](OC(=O)c1ccccc1-c1ccccc1C(=O)O)c1ccccc1OCCO,0.502,-0.714 (inactive),-0.693 (inactive),2.73 (inactive),15.8 (active),-0.695,-0.0762,1.49,0.0126,1.45
COC(=O)C[C@H]1O[C@]2(C(=O)N(C)c3ccccc32)[C@@H](C)[C@@H]1[Si](C)(C)c1ccccc1,0.148,-4.59 (inactive),0.115 (inactive),-0.141 (inactive),-0.477 (inactive),1.02,-0.204,0.262,0.395,1.65
COc1cc(CO)cc(I)c1O[C@H]1C=C(C(=O)NCCO)C[C@@H](N(CCN2CCOCC2)C(=O)C2CCCO2)[C@@H]1O (stereo not given in full),-0.103,0.0418 (inactive),-0.137 (inactive),0.497 (inactive),-1.04 (inactive),-0.0582,-0.256,0.404,0.0245,-0.203
CC(C)c1ccc(NN2C(C(O)c3ccccc3)C=CC3C(=O)N(c4ccccc4)C(=O)C32)cc1 (stereo not given),0.297,-0.0828 (inactive),-0.89 (inactive),0.433 (inactive),-0.0336 (inactive),0.576,0.271,-0.388,0.514,-0.983
COc1ccc(NN2C(C(O)c3ccccc3)C=CC3C(=O)N(C4CCCCC4)C(=O)C32)cc1 (stereo not given),0.272,-2.44 (inactive),-1.71 (inactive),0.127 (inactive),1.65 (inactive),0.929,0.19,0.473,0.37,0.871

# Reference: PubChem BioAssay
